From PubChem BioAssay AID449762 (Southern Research Specialized Biocontainment Screening …, 2010) come the findings set out here.

About 1,900 (0.58%) of roughly 330,000 compounds were called active. About 4% were inconclusive and are not listed. The list is a sample of the results. Entries with a potency or affinity are not part of this list. A number with no mark means an inactive call. Rule as the data show it: inconclusive = inhibition above about 70% without an active follow-up result; inactive = below that.

The test in a line: M. tuberculosis growth inhibition, HTS (AID 449762).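 Also: bacterial growth assessed after seven days of incubation.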 The conditions noted are these: M. tuberculosis H37Rv growth inhibition, 7H9 media; at 25 µM; hits give high values.
By inhibition is commonly meant the relative decrease from the control value, in per cent. Turning to `Cc1cccc(NC(=O)COC(=O)Cc2cccs2)c1C`, the inhibition is 4.38%.
The result for `Cc1ccc(C)c(N2CN(CCC3=CCCCC3)CNC2=S)c1` reads -4.98%; that for `C[C@@H]1O[C@@H](O[C@H]2[C@H](Oc3cc(O)c4c(c3)O[C@H](c3ccc(O)cc3)CC4=O)O[C@H](CO)[C@@H](O)[C@@H]2O)[C@H](O)[C@H](O)[C@H]1O`, -0.33%; that for `C[C@@H]1O[C@@H](O[C@H]2[C@H](Oc3cc(O)c4c(c3)OC(c3ccc(O)cc3)CC4=O)O[C@H](CO)[C@@H](O)[C@@H]2O)[C@H](O)[C@H](O)[C@H]1O` (stereo partly drawn), -2.06%.
The result for `CCCCc1nc2cc(C(=O)N3CCCCC3CCNC(C)=O)ccc2o1` (stereo not drawn) reads 7.94%.
Take `CCC(CC)c1nnc(NC(=O)c2cc([N+](=O)[O-])ccc2N2CCOCC2)s1`: the inhibition is 5.48%.
For `CCN1CCN(C(=S)NC(=O)/C=C/c2cccs2)CC1` the value was -0.91%; for `O=C(NCCC1=CCCCC1)NC1CCCCC1`, 7.21%; for `NC(=O)NCCC1=CCCCC1`, 7.39%.
The result for `O=C1N[C@@H](Cc2c[nH]c3ccccc23)COC(=O)[C@@H](Cc2ccc(F)cc2)C/C=C\C[C@H]1CC(=O)N(CCO)Cc1ccccc1` reads 4.64%; that for `COc1ccc(C(CNC(=O)c2ccc(Br)o2)N2CCN(C)CC2)cc1` (stereo not drawn), 2.14%.
For `CC(=O)Nc1ccc(NC(=O)C(C)OC(=O)COc2ccc(Nc3ccccc3)cc2)cc1` (stereo not drawn) the value was 40.1%; for `CC(OC(=O)COc1ccccc1Cc1ccccc1)C(=O)N(C)c1ccccc1` (stereo not drawn), -4.05%.
On to `CN(CC(=O)Nc1ccc(Cl)cc1)C(=O)C1=COCCO1`, for which the inhibition is -13.8%.
Regarding `Cc1ccc(NS(=O)(=O)c2c(C)[nH]c(C)c2C(=O)N2CCCC2)cc1`, the inhibition is 2.46%.
Take `Oc1ccccc1N=N/C(=N/Nc1ccccc1O)c1ccccc1`: the inhibition is 10.4%.
With `N#C/C(=N/Nc1ccccc1[N+](=O)[O-])C(N)=S`, the inhibition is -5.6%.
On to `COc1ccc(-c2nc(CN3CCCCC3c3cccnc3)c(C)o2)c(F)c1` (stereo not drawn), for which the inhibition was 3.24%.
Turning to `c1ccc(Oc2cccc(OCCCCN3CCCC3)c2)cc1`, the inhibition is 1.38%.
For `CN1CCN(C(=O)c2cnn3c2NC(c2ccccc2)CC3C(F)(F)F)CC1` (stereo not drawn) the value was -19.6%.
For `CCN(CC)CCCN(Cc1cc2cc3c(cc2[nH]c1=O)OCO3)C(=S)Nc1ccccc1OC` the value was -4.51%; for `CCc1ccc(Nc2n[n+](-c3ccccc3)c(-c3ccc(C(=O)O)cc3)s2)cc1`, 4.87%.
On to `C[n+]1nc(Nc2ccccc2)sc1-c1ccc(O)cc1`, for which the inhibition was 4.57%.
Consider `O=C(NCc1cccs1)c1cc(S(=O)(=O)N2CCOCC2)ccc1N1CCCC1`, for which the inhibition is 5.48%.
Turning to `Cc1ccccc1CN1CCN(c2ccc(S(=O)(=O)N3CCCC3)cn2)CC1`, the inhibition was -6.22%.
For `COC(=O)C1C(=O)C2=C(CC1C)NC(C)=C(C(=O)OC(C)C)C2c1ccc(C)o1` (stereo not drawn) the value was 2.94%.
The result for `COc1ccc(-n2nnnc2S(=O)(=O)Cc2ccc(C(=O)O)cc2)cc1` reads -3.99%.
As for `COc1cc(OC)cc(-n2nnnc2SCC(=O)N2CCCC2)c1`, the inhibition is -5.03%.
For `CCCCn1c(C)c(C(=O)O)c2cc(OC)c3ccccc3c21` the value was 17.8%; for `COc1cc(C(=O)NCCc2cn3ccc(C)cc3n2)cc(OC)c1OC`, -5.75%.
Take `CN=c1scc(-c2cccs2)n1/N=C/c1ccccc1O`: the inhibition is -8.02%.
The result for `CN=c1scc(-c2ccccc2F)n1/N=C/c1ccc[nH]1` reads 67.8%; that for `C[C@H](CO)N1C[C@H](C)[C@@H](CN(C)Cc2ccc(C(=O)O)cc2)Oc2c(NS(=O)(=O)c3ccc(F)cc3)cccc2C1=O`, -2.1%.
On to `O=C(NCc1nnc(SCC(=O)N2CCOCC2)o1)c1c(F)cccc1Cl`, for which the inhibition is -6.01%.
The result for `COc1cccc(OCC(=O)N(C)Cc2nc(-c3cccc(C)c3)no2)c1` reads 1.4%; that for `COc1ccc(O)c(C(=O)c2cnn(C(=O)c3cccc(S(=O)(=O)N4CCOCC4)c3)c2)c1`, -2.2%; that for `CCN(CC(=O)NCc1cccs1)C(=O)c1ccc(C)o1`, 2.46%.
For `CCN(CC(=O)NCc1cccs1)C(=O)c1ccc(-c2ccc(F)cc2)o1`, the inhibition was -1.53%.
Take `CCOc1ccc(S(=O)(=O)N2CCN(C(=O)CN3C(=O)NC4(CCCC4)C3=O)CC2)cc1`: the inhibition is -3.03%.
Regarding `Cc1ccc(OCc2cc(C(=O)Nc3ccccc3)oc2C)cc1`, the inhibition is 0.92%.
Take `Cc1oc(C(=O)Nc2ccc(C(=O)O)cc2)cc1COc1ccccc1`: the inhibition was -2.76%.
The result for `COc1ccc(CCNC(=O)c2cc(C(C)C)on2)cc1OC` reads -0.84%; that for `CCc1ccc2c(c1)C(O)(CC(=O)c1cccs1)C(=O)N2` (stereo not drawn), 10.1%; that for `Cc1cccc2c1NC(=O)/C2=C\C(=O)c1cccs1`, -9.89%.
On to `N#Cc1c(-c2ccccc2)c(-c2ccccc2)nn(CC(=O)NNC(=O)Nc2ccc(Cl)cc2)c1=O`, for which the inhibition is 3.84%.
For `N#Cc1c(-c2ccccc2)c(-c2ccccc2)nn(CC(=O)NNC(=O)Nc2ccccc2)c1=O` the value was -9.35%; for `COc1ccc(NC(=O)C23CC4CC(CC(Cl)(C4)C2)C3)cc1S(=O)(=O)N1CCOCC1`, 1.2%.
For `COC(=O)Cc1ccc(NC(=O)c2ccc3c(c2)C(=O)N(Cc2ccco2)C3=O)cc1`, the inhibition was -5.45%.
`CCOC(=O)c1c(NC(=O)CC2SC(N)=NC2=O)sc(C)c1C` (stereo not drawn): the inhibition is 0.41%.
For `O=S(=O)(NCCN1CCCC1)c1ccc(Br)cc1` the value was 0.37%; for `CN1CCN(Cc2nc3ccccc3c(=O)n2Cc2nc(-c3ccc([N+](=O)[O-])cc3)cs2)CC1`, 3.59%; for `CCOc1ccc(-c2csc(Cn3c(CN4CCN(C)CC4)nc4ccccc4c3=O)n2)cc1`, 8.95%.
Take `CCCCN(C(=O)c1ccc(C#N)cc1)c1c(N)n(CCC)c(=O)[nH]c1=O`: the inhibition was -1.21%.
The result for `O=C(CN1CCCCC1)NC(=O)NC1CCCCC1` reads -4.76%.
In the case of `COc1cc(O)cc2occ(-c3ccc(O)cc3)c(=O)c12`, the inhibition was -14.1%.
For `Cc1nnc(SCC(=O)NC2CCCCC2)n1N` the value was 3.31%; for `Cc1ccc(NC(=O)C(C)Sc2nc(-c3ccccc3)cc(=O)[nH]2)cc1` (stereo not drawn), 14%.
`C=CCn1c(N)cc(=O)nc1SC(C)C(=O)Nc1ccc(C(=O)OCC)cc1` (stereo not drawn): the inhibition was 6.39%.
As to `CCc1ccccc1NC(=O)C1CCCN(c2nn3c(=O)cc(C)nc3s2)C1` (stereo not drawn), the inhibition was -6.18%.
For `O=C(COC(=O)c1cc(S(=O)(=O)N2CCOCC2)ccc1F)c1ccccc1` the value was 0.68%; for `O=C(Nc1cccc(NC(=O)c2cc([N+](=O)[O-])ccc2Cl)n1)c1cc([N+](=O)[O-])ccc1Cl`, 10.1%; for `CCc1cccc(NC(=O)C2CCN(c3ncnc4sc(C)c(C)c34)CC2)c1`, 22.6%.
For `Cc1sc2ncnc(N3CCC(C(=O)Nc4ccc(C#N)cc4)CC3)c2c1C` the value was 7.85%; for `COc1cc(-c2noc(C)c2C(=O)NCc2ccc(C)o2)cc(OC)c1OC`, 3.84%; for `CC(=O)c1c(C)[nH]c(C(=O)OCC(=O)NCc2cccs2)c1C`, 7.06%.
For `CC(C)Nc1nc(NC(C)C)nc(N(C)C(N)=O)n1` the value was 1.68%; for `CC(C)Nc1nc(NC(C)C)nc(N(C)C#N)n1`, 0.57%; for `C=CC[C@H](CC(=O)OC(C)(C)C)C(=O)OC[C@H]1CCCN1C(=O)[C@@H](CC=C)CC(=O)N(CCO)Cc1ccccc1`, -3.24%.
With `C[C@@H](NC(=O)c1[nH]cnc1C(=O)Nc1cccc(Cl)c1)c1ccccc1`, the inhibition is 56.8%.
The result for `C[C@H](NC(=O)c1[nH]cnc1C(=O)Nc1cccc(Cl)c1)c1ccccc1` reads 48.7%; that for `O=C(CN(Cc1ccccc1)C(=O)CNS(=O)(=O)c1ccc(F)cc1)NCC1CCCO1` (stereo not drawn), -5.05%; that for `Cc1nn(C)c(C)c1/C=C/C(=O)c1ccccc1`, 7.75%.
`Cc1nn(-c2ccccc2)c(Cl)c1/C=N/NC(N)=O`: the inhibition was -5.57%.
Consider `O=C(c1cccc(C(F)(F)F)c1)c1c[nH]c(C(=O)NCCCN2CCOCC2)c1`, for which the inhibition was 2.14%.
For `Cc1cc(S(=O)(=O)Nc2ccc3cn[nH]c3c2)c(C)cc1Cl` the value was -3.66%; for `O=C(Nc1ccc2[nH]ncc2c1)c1ccccc1Cl`, -3.21%.
For the compound `O=Cc1cc(Br)c(OC(=O)N2CCOCC2)c(Br)c1`, the inhibition was 5.26%.
As to `OCc1cn(-c2ccccc2)nc1-c1ccc(-c2nn(-c3ccccc3)cc2CO)cc1`, the inhibition was 0.63%.
In the case of `Cc1ccc(-c2nn(-c3ccccc3)cc2CO)cc1`, the inhibition is 4.76%.
For `CC(C)[C@]1(c2ccc(Cl)cc2)ON(c2ccccc2C(F)(F)F)C1=O` the value was 1.98%; for `O=C(CCc1nc2ccccc2c(=O)[nH]1)Nc1nnc(SCc2ccc(Cl)cc2)s1`, -0.53%; for `Cn1ccnc1SCC(=O)NCC(=O)Nc1ccc(F)c(F)c1F`, 1.26%.
For the compound `c1ccc(CN2CCC(Nc3nc(-c4cccnc4)nc4ccccc34)CC2)cc1`, the inhibition is 10.5%.
Consider `c1ccc(-c2nc(NC3CCCC3)c3ccccc3n2)cc1`, for which the inhibition is 11.8%.
With `O=C(Nc1ccc(Cl)c(Cl)c1)c1ccc(Cl)c(Cl)c1`, the inhibition was 1.7%.
Consider `O=C(Nc1ccncc1)c1ccc(Cl)c(Cl)c1`, for which the inhibition was 4.84%.
As for `CC(=O)Nc1ccc2nc3ccccc3nc2c1`, the inhibition was -9.66%.
In the case of `O=C(Nc1ccc2nc3ccccc3nc2c1)c1ccccc1`, the inhibition is -0.69%.
